Consider nine molecules from paper PMC5540273 (PLoS ONE, 2017).

Some test systems named below: NLK; PAK1; PAK2; PAK3; PAK4; PAK6; PAK7; PDGFRA; PDGFRB; PDPK1; PFTAIRE2; PHKG1; PHKG2; PIK3C2B.
Settings in all cases: concentration: 1 μM, replicates: in singlicate; n = 1
The subject of another assay is T1, NIM1.
T1 construct: gene MGC42105

The subject of another assay is T2, OSR1.
T2 construct: gene OXSR1

For another assay, the system named is T3, PCTK1.
T3 construct: gene CDK16

The next assay relates to T4, PCTK2.
T4 construct: gene CDK17

A further assay relates to T5, PCTK3.
T5 construct: gene CDK18

The test system of a further assay is T6, PFTK1.
T6 construct: gene CDK14
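Further: KINOMEscan kinase panel screen.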

With `Cn1cc(-c2[nH]c3cc(NC(=O)[C@H](N)C4CCCCC4)cc4c3c2C=NNC4=O)cn1`, the “%Inh” value in the assay with NIM1 worked out at 96.8%; in the assay on NLK, 0%; in the assay on OSR1, 17%; in the assay with PAK1 it was 27%; with PAK2, 25%; in the assay on PAK3, 83%. Also, the “%Inh” value in the assay with PAK4 was 99.5%; in the assay on PAK6, 99.2%; in the assay with PAK7, 97.9%; in the assay on PCTK1 it was 8%; in the assay on PCTK2 it was 0%; in the assay with PCTK3, 0%. For the same molecule, the “%Inh” value in the assay with PDGFRA is given as 99.7%; in the assay on PDGFRB it was 100%; in the assay with PDPK1, 75%; in the assay on PFTAIRE2 it was 5%; in the assay with PFTK1, 5%; in the assay with PHKG1 it was 65%. For the same molecule, the “%Inh” value is listed as 23% in the assay on PHKG2 and 49% in the assay with PIK3C2B.

Regarding `CC(=O)N1CCN(c2ccc(Nc3nccc(-c4sc(C(C)C)nc4-c4cccc(NS(=O)(=O)c5cccc(Cl)c5)c4)n3)cn2)CC1` [GSK1660437], the “%Inh” value with NIM1 was 0%; in the assay on NLK it was 91.8%; in the assay with OSR1, 5%; in the assay on PAK1 it was 72%; in the assay on PAK2, 90.1%; in the assay with PAK3, 57%. Also, the “%Inh” value in the assay on PAK4 is reported as 0%; in the assay with PAK6 it was 0%; in the assay on PAK7 it was 0%; in the assay on PCTK1 it was 98.6%; in the assay on PCTK2 it was 99.9%; in the assay on PCTK3 it was 100%. In addition, the “%Inh” value stood at 73% with PDGFRA; 99% with PDGFRB; 0% in the assay with PDPK1; 49% in the assay with PFTAIRE2; 57% in the assay on PFTK1; 0% in the assay with PHKG1. The “%Inh” value in the assay with PHKG2 and in the assay on PIK3C2B was 0% each time.

For the molecule `CC(C)(C)c1ccc2nccc(Nc3cccc(O)c3)c2c1` [GW856795], the “%Inh” value with NIM1 is on record as 30%; in the assay with NLK, 0%; in the assay on OSR1, 0%; with PAK1 it was 0%; in the assay on PAK2, 0%; in the assay on PAK3, 0%. Moreover, the “%Inh” value is reported as 23% in the assay on PAK4; 0% with PAK6; 2% in the assay on PAK7; 0% with PCTK1; 0% in the assay on PCTK2; 0% in the assay with PCTK3. Besides, the “%Inh” value in the assay with PDGFRA worked out at 81%; in the assay on PDGFRB it was 1%; with PDPK1 it was 96.3%; in the assay on PFTAIRE2 it was 0%; in the assay with PFTK1, 0%; in the assay on PHKG1 it was 0%. Besides, the “%Inh” value in the assay on PHKG2 amounted to 9%; in the assay on PIK3C2B, 38%.

On to `Nc1ncc(-c2ccc3nccc(-c4ccncc4)c3c2)cc1S(=O)(=O)N1CCOCC1` [GSK1627798], for which the “%Inh” value is given as 0% with NIM1; 0% in the assay with NLK; 0% in the assay on OSR1; 9% in the assay on PAK1; 20% in the assay on PAK2; 5% with PAK3. The “%Inh” value is given as 0% in the assay with PAK4; 0% in the assay with PAK6; 0% in the assay on PAK7; 3% in the assay on PCTK1; 21% in the assay on PCTK2; 26% in the assay on PCTK3. Also, the “%Inh” value with PDGFRA is 0%; in the assay with PDGFRB, 13%; with PDPK1 it was 0%; in the assay with PFTAIRE2 it was 39%; in the assay on PFTK1, 31%; in the assay with PHKG1, 0%. In addition, the “%Inh” value is given as 0% with PHKG2 and 99.5% in the assay with PIK3C2B.

`Cc1cccc(NC(=O)Nc2ccc(Oc3ncnc4ccn(C)c34)cc2)c1`: the “%Inh” value with NIM1, with NLK, in the assay with OSR1, with PAK1, in the assay with PAK2 and with PAK3 was 0% throughout. Besides, the “%Inh” value with PAK4, in the assay with PAK6, in the assay with PAK7, with PCTK1, in the assay with PCTK2 and with PCTK3 was 0% in each case. For the same molecule, the “%Inh” value in the assay with PDGFRA is 99.7%; in the assay on PDGFRB, 100%; in the assay on PDPK1 it was 0%; in the assay on PFTAIRE2, 0%; in the assay with PFTK1, 0%; in the assay with PHKG1, 0%. Also, the “%Inh” value in the assay with PHKG2 and in the assay with PIK3C2B was 0% in each case.

Consider `CN(C)Cc1ccc(-c2ccc3c(Nc4ccc(Oc5ccccn5)cc4)ccnc3c2)o1` [GW567148], for which the “%Inh” value in the assay on NIM1 amounted to 23%; in the assay on NLK it was 0%; in the assay with OSR1, 15%; in the assay with PAK1, 0%; with PAK2, 0%; in the assay with PAK3, 22%. In addition, the “%Inh” value with PAK4 came to 0%; with PAK6, 0%; with PAK7 it was 0%; in the assay on PCTK1, 3%; in the assay with PCTK2, 0%; in the assay on PCTK3, 0%. Also, the “%Inh” value in the assay on PDGFRA stood at 82%; in the assay on PDGFRB, 98.7%; in the assay with PDPK1 it was 0%; with PFTAIRE2 it was 0%; with PFTK1, 0%; in the assay with PHKG1, 2%. Besides, the “%Inh” value with PHKG2 and in the assay with PIK3C2B was 0% each time.

As for `CCS(=O)(=O)c1ccc(OC)c(Nc2nccc(-c3c(-c4cccc(NC(=O)c5c(F)cccc5F)c4)nn4ncccc34)n2)c1` [GSK326180], the “%Inh” value with NIM1 is 7%; with NLK it was 48%; in the assay with OSR1, 9%; with PAK1 it was 0%; in the assay with PAK2, 0%; in the assay with PAK3, 14%. Besides, the “%Inh” value with PAK4 amounted to 0%; with PAK6, 11%; with PAK7, 3%; in the assay with PCTK1, 2%; in the assay with PCTK2, 0%; in the assay with PCTK3, 18%. In addition, the “%Inh” value in the assay with PDGFRA is 0%; in the assay with PDGFRB it was 40%; with PDPK1 it was 0%; in the assay on PFTAIRE2, 27%; in the assay with PFTK1 it was 17%; in the assay with PHKG1 it was 1%. Also, the “%Inh” value with PHKG2 and in the assay on PIK3C2B was 0% in each case.

Regarding `CN(c1ccc(NC(=O)Nc2cc(C(F)(F)F)ccc2F)cc1)c1ccnc(Nc2ccc(S(N)(=O)=O)cc2)n1` [GW809893], the “%Inh” value in the assay with NIM1 is listed as 0%; with NLK, 78%; with OSR1, 6%; in the assay with PAK1 it was 2%; in the assay with PAK2, 11%; in the assay on PAK3 it was 23%. Moreover, the “%Inh” value in the assay on PAK4 is 2%; in the assay with PAK6, 10%; with PAK7, 0%; with PCTK1, 69%; in the assay on PCTK2 it was 97.9%; in the assay with PCTK3, 95.5%. The “%Inh” value in the assay with PDGFRA is given as 96.1%; with PDGFRB, 99.9%; in the assay on PDPK1, 35%; in the assay with PFTAIRE2 it was 96.5%; in the assay on PFTK1, 97%; in the assay on PHKG1, 14%. Besides, the entries for the “%Inh” value in the assay with PHKG2 and in the assay with PIK3C2B were 0% and 29%, respectively.

As for `COc1cccc(C(=O)Nc2cccc(Oc3ccc4nc(NC(=O)C5CC5)cn4n3)c2)c1`, the “%Inh” value in the assay with NIM1 is 0%; in the assay with NLK, 0%; in the assay with OSR1 it was 0%; with PAK1, 17%; with PAK2, 26%; in the assay with PAK3, 23%. The “%Inh” value in the assay on PAK4 is recorded as 18%; with PAK6, 15%; in the assay with PAK7, 0%; with PCTK1, 0%; with PCTK2, 0%; in the assay on PCTK3, 12%. Moreover, the “%Inh” value worked out at 99.9% with PDGFRA; 100% with PDGFRB; 0% in the assay on PDPK1; 8% in the assay on PFTAIRE2; 4% in the assay with PFTK1; 0% in the assay with PHKG1. Also, the “%Inh” value in the assay with PHKG2 and in the assay with PIK3C2B was 0% in each case.
